# According to paper PMC7826789 (International Journal of Molecular Sciences, 2021):
# What was measured:
# Conditions in all cases: Compound Concentration (nM):1000
# PDGFRB = system: PDGFRB
# PDPK1 = system: PDPK1
# PFCDPK1(P.falciparum) = system: T1, PFCDPK1(P.falciparum)
# T1 construct: gene CDPK1
# PFPK5(P.falciparum) = system: T2, PFPK5(P.falciparum)
# T2 construct: gene MAL13P1.279
# PFTAIRE2 = system: T3, PFTAIRE2
# T3 construct: gene CDK15
# PFTK1 = system: T4, PFTK1
# T4 construct: gene CDK14
# PHKG1 = system: PHKG1
# PHKG2 = system: PHKG2
# PIK3C2B = system: PIK3C2B
# PIK3C2G = system: PIK3C2G
# PIK3CA(C420R) = system: PIK3CA(C420R)
# PIK3CA(E542K) = system: PIK3CA(E542K)
# PIK3CA(E545A) = system: PIK3CA(E545A)
# PIK3CA(E545K) = system: PIK3CA(E545K)
# PIK3CA(H1047L) = system: PIK3CA(H1047L)
# PIK3CA(H1047Y) = system: PIK3CA(H1047Y)
# PIK3CA(I800L) = system: PIK3CA(I800L)
# PIK3CA(M1043I) = system: PIK3CA(M1043I)
# PIK3CA(Q546K) = system: PIK3CA(Q546K)
# PIK3CA = system: PIK3CA
# 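Note: KINOMEscan scanMAX binding as percent activity remaining versus control; lower means stronger binding.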
SMILES,Percent Control (PDGFRB),Percent Control (PDPK1),Percent Control (PFCDPK1(P.falciparum)),Percent Control (PFPK5(P.falciparum)),Percent Control (PFTAIRE2),Percent Control (PFTK1),Percent Control (PHKG1),Percent Control (PHKG2),Percent Control (PIK3C2B),Percent Control (PIK3C2G),Percent Control (PIK3CA(C420R)),Percent Control (PIK3CA(E542K)),Percent Control (PIK3CA(E545A)),Percent Control (PIK3CA(E545K)),Percent Control (PIK3CA(H1047L)),Percent Control (PIK3CA(H1047Y)),Percent Control (PIK3CA(I800L)),Percent Control (PIK3CA(M1043I)),Percent Control (PIK3CA(Q546K)),Percent Control (PIK3CA)
CN1CCN(C(=O)c2ccc(NC(=O)Nc3ccc(N(C)c4ccnc(Nc5ccc(CS(C)(=O)=O)cc5)n4)cc3)cc2)CC1.Cl [GW830263A],0%,68%,71%,95%,100%,81%,100%,100%,100%,100%,100%,98%,100%,97%,96%,100%,98%,100%,100%,98%
COc1cc2ncn(-c3cc(O[C@H](C)c4ccccc4Cl)c(C(N)=O)s3)c2cc1OC [GSK237701A],12%,90%,75%,57%,60%,100%,100%,79%,12%,78%,65%,44%,62%,51%,53%,56%,49%,52%,58%,54%
COc1ccccc1-c1cc(/C=C2\C(=O)Nc3ncc(Br)cc32)cc(Br)c1O [GW442130X],72%,89%,100%,100%,100%,100%,100%,100%,59%,87%,78%,100%,76%,100%,100%,50%,100%,60%,100%,83%
NS(=O)(=O)c1ccc(N/N=C2\C(=O)Nc3ccc(Cl)cc32)cc1 [GW280670X],29%,100%,81%,100%,100%,100%,100%,100%,100%,88%,100%,100%,100%,100%,100%,100%,100%,100%,100%,100%
Cl.O=C(Nc1ccc(Oc2ccc3[nH]c(NC(=O)c4ccccc4)nc3c2)cc1)Nc1cc(C(F)(F)F)ccc1F [GW709042A],1.2%,100%,100%,100%,100%,97%,100%,100%,100%,97%,81%,100%,95%,100%,100%,80%,100%,100%,100%,100%
O=C1Nc2ccc(C(=O)c3ccco3)cc2C1=Cc1cc(Cl)c(O)c(Cl)c1 [GW406108X],88%,97%,9.5%,93%,100%,89%,100%,70%,12%,39%,76%,76%,83%,72%,41%,79%,34%,93%,77%,91%
COC(=O)Nc1nc2ccc(Oc3ccc(NC(=O)Nc4cc(C(F)(F)F)ccc4F)cc3)cc2s1.Cl [GW693917A],0.1%,95%,77%,77%,27%,56%,100%,90%,100%,87%,95%,96%,100%,83%,91%,84%,82%,100%,94%,100%
CC1=C(C(=O)Nc2ccc3[nH]ncc3c2)C(c2ccc(Cl)c(Cl)c2)CC(=O)N1 (centres unmarked) [GSK299115A],99%,100%,87%,71%,66%,49%,100%,84%,84%,77%,90%,73%,90%,73%,97%,76%,78%,68%,83%,82%
Cl.c1ccc(Cc2nc3ccc(Nc4ncnc5ccccc45)cc3[nH]2)cc1 [GR269666A],100%,100%,83%,100%,100%,100%,100%,97%,100%,89%,100%,100%,100%,99%,100%,100%,100%,100%,100%,100%
COc1ccc(COc2ccc(Cc3cnc(N)nc3N)cc2OC)cc1 [GW632580X],92%,100%,70%,71%,80%,74%,100%,96%,86%,100%,100%,96%,100%,91%,75%,100%,93%,100%,100%,76%
